Screens (PubChem BioAssay)
HT1080 IDH1KD tx – qHTS for induction of synthetic lethality in tumor cells producing 2HG: qHTS for the HT-1080-IDH1KD cell line. Potency, µM (highest dose often 46.1 µM), without a hit: top-dose activity, negative = toxicity, hits mostly cytotoxic. AID 686971, 2013. HT-1080 IDH1 knockdown viability, ATP luminescence, 48 h. 360,000 tested, 2% active;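 also: potency is read from the fitted curve at half-maximal effect; 0% = DMSO wells and -100% = cell-free medium wells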
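% activity derives from luminescence (CellTiter-Glo), normalised to DMSO and no-cell wells. HT-1080-IDH1KD cells, 750/well, had 48 h compound exposure at 37 °C.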
IL-1B inflam inh – qHTS for Inhibitors of Inflammasome Signaling: IL-1-beta AlphaLISA Primary Screen; 360,000 tested, 4.7% active; THP-1 LPS/ATP IL-1B secretion, AlphaLISA, 16 h; active compounds read low; activity change, % at 57.5 µM; AID 743279, 2014; in the data active = activity change below about -50%; inconclusive = mostly about -30% to -49%
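Secreted IL-1B measured by AlphaLISA bead assay after 16 h compound exposure of THP-1 cells; compounds (final up to 57.5 uM) added 1 h before LPS (250 ng/mL) and ATP (1.25 mM) stimulation; lower signal means less secretion.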
DT40 TDP1 CPT – qHTS for Inhibitors of human tyrosyl-DNA phosphodiesterase 1 (TDP1): qHTS in cells in presence of CPT; 420,000 tested, 12% active; AID 686979, 2013; chicken DT40 Tdp1-/-;hTDP1 cells + 20 nM CPT, ATP luminescence, 48 h; Potency, µM (titrated, usually from 46.2 µM), for the others: at the highest dose activity change, negative = growth inhibition, hits mostly inhibitors; also: potency is read from the fitted curve at half-maximal effect; nearly all actives have a fitted effect of over 55% in size
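Cell growth measured by CellTiter-Glo luminescence after a minimum 48 h, 37 C compound exposure with 20 nM CPT in Tdp1-knockout DT40 cells stably expressing hTDP1, seeded 400/well; qHTS titration format.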
TDP1 cell noCPT – qHTS for Inhibitors of human tyrosyl-DNA phosphodiesterase 1 (TDP1): qHTS in cells in absence of CPT; DT40 Tdp1-/- hTDP1 cells, no CPT, ATP luminescence, 48 h; Potency, µM (series often up to 46.2 µM), for inactives: top-dose activity change, negative = growth inhibition, most hits filed as inhibitors; 420,000 tested, 15% active; AID 686978, 2013; also: potency is read from the fitted curve at half-maximal effect; nearly all actives have a fitted effect of over 55% in size
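Compound effects on proliferation are scored in DT40 Tdp1-/-;hTDP1 cells in the absence of CPT. ATP levels (CellTiter-Glo luminescence) are recorded after a ≥48 hr, 37 °C incubation.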
HT1080NT lethal – qHTS for induction of synthetic lethality in tumor cells producing 2HG: qHTS for the HT-1080-NT fibrosarcoma cell line; HT-1080-NT fibrosarcoma viability, CellTiter-Glo ATP luminescence, 48 h; Potency, µM (highest dose often 46.1 µM), without a hit: at the highest dose activity, negative = less viability, actives largely listed as cytotoxic; 360,000 tested, 1.6% active;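 also: NT is the 2HG producing partner of a matched IDH1 knockdown line; potency is read from the fitted curve at half-maximal effect; 0% = DMSO-treated cells and -100% = media-only wells without cells; nearly all actives have a fitted effect of over 55% in size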
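Toxicity toward the 2HG-producing NT line was scored as %Activity, normalised to DMSO and no-cell wells, from CellTiter-Glo luminescence after 48 hours' treatment.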
Starred values were filed as active, the others as inactive; u = inconclusive; x = no result given; ! = repeats disagree. This is a sample that favours compounds with a hit; in the whole collection about 19% have one here. Unless noted, calls follow the shape of the dose curve; as a rule, active = well fitted curve in the direction sought with a large enough effect; inconclusive = small, poorly fitted or top-dose-only effect, or another doubt; inactive = no such curve, though single readings can be large; an effect the other way counts as inactive or inconclusive. Unless noted, % is scaled to controls: 0 for no effect and ±100 for the full control effect.

SMILES | HT1080 IDH1KD tx | IL-1B inflam inh | DT40 TDP1 CPT | TDP1 cell noCPT | HT1080NT lethal
O=[N+]([O-])c1cc(S(=O)(=O)c2ccc(O)c([N+](=O)[O-])c2)ccc1O | 7.8% | 20.8 | 7.4% | 2.0% | 17.7%
CN[C@@H]1C[C@H](c2ccc(Cl)c(Cl)c2)c2ccccc21 | x | x | 8.41µM* | 9.44µM* | x
c1cc2c(cc1NC1=NCCO1)CCCC2 | u | 0.2 | 18.4µM* | u | u
CCCCn1c(O)c(C(CC)=NC(C)c2ccccc2)c(=O)[nH]c1=O (centres undefined) | u | 41.4 | u | 25.9µM* | u
O=c1[nH]c(=S)[nH]c(O)c1/C=N/N1CCOCC1 | 3.2% | 0.0 | -9.7% | -12.4% | -2.4%
CC(C)(C)c1ccc(C(=O)Nc2ccc(Cl)cc2C(=O)c2ccccc2)cc1 | x | x | 7.4% | -8.8% | x
CCCCn1c(O)c(C(CC)=Nc2ccc(OCC)cc2)c(=O)[nH]c1=O | -3.9% | 28.1 | 18.4µM* | 20.6µM* | 4.0%
CC(=O)c1ccc2c(c1)N(CCCN(C)C)c1ccccc1S2 | -78.2% | 0.0 | u | 8.05µM* | u
Cc1nccc2c1[nH]c1ccc(Br)cc12 | -20.0% | -18.5 | u | 23.1µM* | -21.4%
OCC(Cl)CCl (centres undefined) | 17.2% | -5.9 | -1.1% | 4.0% | -7.1%
Cc1cccnc1-n1c(CN2C(=O)c3ccccc3C2=O)nc2ccccc2c1=O | -0.4% | 8.0 | -7.6% | 5.1% | 11.6%
CCCC1(CCC)C(=O)NC(=NCc2ccccc2)NC1=O | u | 20.9 | 10.3µM* | 13µM* | 14.6µM*
Cc1cccc(-n2c(/C=C/c3c[nH]c4ccccc34)nc3ccccc3c2=O)c1 | x | x | 2.59µM* | 2.59µM* | x
Nc1cccc(N=Cc2c(O)n(Cc3ccc(F)cc3)c(=O)[nH]c2=O)c1 | -8.3% | -10.8 | u | u | -1.2%
Cc1ccc(CNCc2c(C(=O)O)n(Cc3ccccc3C)c3cc(C)ccc23)cc1 | x | x | u | 7.31µM* | x
COc1ccc(C(C)=O)cc1CC1(C)C(=O)Nc2ccc(-c3ccccc3OC)cc21 (centres undefined) | -21.3% | -1.5 | u | u | -2.3%
CC(C)c1ccc(NC(=O)CCNC(=O)N2C[C@H]3C[C@@H](C2)c2cccc(=O)n2C3)cc1 | -0.9% | 5.6 | -1.6% | -19.9% | -0.4%
O=C1NC(=S)NC(=O)C1=Cc1cccn1-c1ccc(O)cc1 | 23.1µM* | -102.0* | 3.66µM* | 5.17µM* | u
S=C(S)N1CCCC1 | 2.6% | 5.5 | 0.0596µM* | 0.0531µM* | -0.5%
Clc1ccc2[nH]c3c(c2c1)CCNC3 | -19.6% | 0.0 | u | u | -11.2%
O=P(OC1CCCCC1)(OC1CCCCC1)C(O)c1c(Cl)cccc1Cl (centres undefined) | -7.9% | -26.4 | u | u | -2.3%
CCOc1cc(C=O)ccc1O | 0.2% | 3.9 | 17.5% | -2.4% | 6.1%
Cc1ccc(NC(=O)COc2ccc(-c3nn(C)c(=O)c4ccccc34)cc2)c(C)c1 | x | x | 16.4µM* | 13µM* | x
